# Results published in paper PMC7862700, “An all-to-all approach to the identification of sequence-specific readers for epigenetic DNA modifications on cytosine”.
# What was measured:
# Assay in all cases: DAPPL (digital affinity profiling via proximity ligation, sequencing); 10 mM Tris-HCl pH 7.5, 50 mM NaCl, 1 mM DTT, 4% glycerol, room temperature, 30 min; GST-TFs on glutathione beads, 16-mer random dsDNA library, 0.1% formaldehyde crosslink after washing; high values mean tight binding
# FLI1 = target: T1, FLI1 (Homo sapiens, UniProt Q01543 1-452); conditions: protein: recombinant; tags: N-terminal GST; dsDNA, one strand shown
# T1 sequence: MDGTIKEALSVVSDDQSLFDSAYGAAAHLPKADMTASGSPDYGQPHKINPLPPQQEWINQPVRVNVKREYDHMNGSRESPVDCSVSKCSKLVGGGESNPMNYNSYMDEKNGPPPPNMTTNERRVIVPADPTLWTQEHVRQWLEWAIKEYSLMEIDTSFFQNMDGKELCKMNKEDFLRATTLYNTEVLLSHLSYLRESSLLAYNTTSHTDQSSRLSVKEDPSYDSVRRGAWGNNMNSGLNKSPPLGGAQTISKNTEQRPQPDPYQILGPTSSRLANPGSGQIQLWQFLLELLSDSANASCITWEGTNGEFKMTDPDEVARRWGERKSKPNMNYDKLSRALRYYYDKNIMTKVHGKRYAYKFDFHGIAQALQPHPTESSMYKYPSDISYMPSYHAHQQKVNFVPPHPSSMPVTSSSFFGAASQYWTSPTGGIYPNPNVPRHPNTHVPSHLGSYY
# Procedure, shortened: (§1)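 Human transcription factors fused to GST were expressed in yeast, captured on glutathione beads, given DNA barcodes and pooled with a GST-only negative control. Pools were incubated with 200 nmole of a 16-mer random double-stranded DNA library in Tris/NaCl/DTT/glycerol buffer at room temperature for 30 min. They were then washed, crosslinked with 0.1% formaldehyde, proximity-ligated (BsaI/T4 ligase, 1 h, 37 °C), PCR-amplified and sequenced on an Illumina NextSeq500. Binding signal is each 6-mer's read frequency for a factor divided by its frequency for the GST control.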
# ELK1 = target: T2, ELK1 (Homo sapiens, UniProt P19419 1-428); conditions: protein: recombinant; tags: N-terminal GST; dsDNA, one strand shown
# T2 sequence: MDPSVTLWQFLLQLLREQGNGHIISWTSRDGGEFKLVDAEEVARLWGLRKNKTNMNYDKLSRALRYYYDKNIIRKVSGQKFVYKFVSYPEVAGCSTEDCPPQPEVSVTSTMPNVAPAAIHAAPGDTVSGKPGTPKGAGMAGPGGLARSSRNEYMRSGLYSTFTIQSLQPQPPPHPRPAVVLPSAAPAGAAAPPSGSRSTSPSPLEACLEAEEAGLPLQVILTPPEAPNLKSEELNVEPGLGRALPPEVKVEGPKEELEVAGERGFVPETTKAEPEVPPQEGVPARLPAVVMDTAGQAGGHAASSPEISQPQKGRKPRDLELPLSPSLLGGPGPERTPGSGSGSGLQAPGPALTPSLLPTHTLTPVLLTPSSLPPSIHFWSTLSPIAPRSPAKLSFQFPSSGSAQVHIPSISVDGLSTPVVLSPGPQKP
# Procedure, shortened: as §1
# GABPA = target: T3, GABPA (Homo sapiens, UniProt Q06546 1-454); conditions: protein: recombinant; tags: N-terminal GST; dsDNA, one strand shown
# T3 sequence: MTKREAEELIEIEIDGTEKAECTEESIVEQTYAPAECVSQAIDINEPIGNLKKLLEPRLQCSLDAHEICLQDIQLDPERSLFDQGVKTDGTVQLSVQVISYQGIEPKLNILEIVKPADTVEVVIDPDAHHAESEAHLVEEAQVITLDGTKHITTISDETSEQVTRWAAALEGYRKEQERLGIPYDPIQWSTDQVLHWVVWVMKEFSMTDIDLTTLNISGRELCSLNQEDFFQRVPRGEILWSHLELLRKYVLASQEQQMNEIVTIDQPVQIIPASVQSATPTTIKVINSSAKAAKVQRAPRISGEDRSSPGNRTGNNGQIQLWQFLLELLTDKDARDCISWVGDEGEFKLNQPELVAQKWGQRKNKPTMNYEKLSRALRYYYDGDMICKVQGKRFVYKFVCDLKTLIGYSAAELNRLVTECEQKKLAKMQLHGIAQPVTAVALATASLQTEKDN
# Procedure, shortened: as §1
# ERG = target: T4, ERG (Homo sapiens, UniProt P11308 1-479); conditions: protein: recombinant; tags: N-terminal GST; dsDNA, one strand shown
# T4 sequence: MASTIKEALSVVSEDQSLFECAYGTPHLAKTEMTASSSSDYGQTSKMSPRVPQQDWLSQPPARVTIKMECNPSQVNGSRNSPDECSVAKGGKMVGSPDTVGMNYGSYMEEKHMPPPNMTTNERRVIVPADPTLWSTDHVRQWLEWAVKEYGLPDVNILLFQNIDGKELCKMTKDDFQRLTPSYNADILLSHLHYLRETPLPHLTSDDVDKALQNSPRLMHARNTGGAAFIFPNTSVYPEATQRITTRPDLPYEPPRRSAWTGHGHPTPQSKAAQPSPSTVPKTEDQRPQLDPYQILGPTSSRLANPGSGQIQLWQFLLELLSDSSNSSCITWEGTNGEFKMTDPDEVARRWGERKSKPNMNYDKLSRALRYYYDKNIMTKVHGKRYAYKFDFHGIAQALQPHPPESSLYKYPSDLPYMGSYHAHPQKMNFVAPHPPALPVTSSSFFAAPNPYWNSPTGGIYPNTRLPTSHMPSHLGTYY
# Procedure, shortened: as §1
# ELF1 = ELF1 (Homo sapiens, UniProt P32519 1-619); conditions: protein: recombinant; tags: N-terminal GST; dsDNA, one strand shown
# Sequence of ELF1 (P32519 whole entry): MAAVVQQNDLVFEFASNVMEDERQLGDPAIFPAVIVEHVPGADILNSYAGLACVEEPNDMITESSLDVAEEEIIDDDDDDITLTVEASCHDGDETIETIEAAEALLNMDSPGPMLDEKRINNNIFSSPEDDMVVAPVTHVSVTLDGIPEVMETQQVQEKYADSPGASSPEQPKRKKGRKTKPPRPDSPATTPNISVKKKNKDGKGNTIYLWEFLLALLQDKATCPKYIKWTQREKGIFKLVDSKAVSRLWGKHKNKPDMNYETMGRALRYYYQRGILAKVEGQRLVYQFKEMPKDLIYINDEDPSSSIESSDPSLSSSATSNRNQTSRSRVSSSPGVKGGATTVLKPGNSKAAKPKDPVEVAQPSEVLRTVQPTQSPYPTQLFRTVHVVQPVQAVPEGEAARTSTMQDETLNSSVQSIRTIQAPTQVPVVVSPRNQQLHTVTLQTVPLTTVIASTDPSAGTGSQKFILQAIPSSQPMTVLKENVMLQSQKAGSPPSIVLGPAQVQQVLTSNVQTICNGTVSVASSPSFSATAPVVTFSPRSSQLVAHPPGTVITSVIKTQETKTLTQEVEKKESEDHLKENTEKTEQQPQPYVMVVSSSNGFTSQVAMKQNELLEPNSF
# Procedure, shortened: as §1
# EHF = target: T5, EHF (Homo sapiens, UniProt Q9NZC4 1-300); conditions: protein: recombinant; tags: N-terminal GST; dsDNA, one strand shown
# T5 sequence: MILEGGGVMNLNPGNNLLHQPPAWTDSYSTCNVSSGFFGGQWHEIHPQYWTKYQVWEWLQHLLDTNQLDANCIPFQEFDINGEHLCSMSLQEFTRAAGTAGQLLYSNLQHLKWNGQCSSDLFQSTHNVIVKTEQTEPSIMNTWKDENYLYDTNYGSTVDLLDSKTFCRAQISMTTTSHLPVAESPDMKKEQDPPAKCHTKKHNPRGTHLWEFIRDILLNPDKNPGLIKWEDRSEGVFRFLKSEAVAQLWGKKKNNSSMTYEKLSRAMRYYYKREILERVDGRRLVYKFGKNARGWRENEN
# Procedure, shortened: as §1
# SPI1 = SPI1 (Homo sapiens, UniProt P17947 1-270); conditions: protein: recombinant; tags: N-terminal GST; dsDNA, one strand shown
# Procedure, shortened: as §1
# SPIB = SPIB (Homo sapiens, UniProt Q01892 1-262); conditions: protein: recombinant; tags: N-terminal GST; dsDNA, one strand shown
# Sequence of SPIB (Q01892 whole entry): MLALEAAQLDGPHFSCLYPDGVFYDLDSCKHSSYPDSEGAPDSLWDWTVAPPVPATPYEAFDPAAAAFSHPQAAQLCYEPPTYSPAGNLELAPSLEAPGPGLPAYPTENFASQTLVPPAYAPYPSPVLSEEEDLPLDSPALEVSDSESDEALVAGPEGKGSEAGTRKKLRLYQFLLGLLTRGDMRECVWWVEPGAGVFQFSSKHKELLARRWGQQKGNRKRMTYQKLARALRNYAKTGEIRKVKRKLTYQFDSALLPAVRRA
# Procedure, shortened: as §1
# ELK3 = target: T6, ELK3 (Homo sapiens, UniProt P41970 1-407); conditions: protein: recombinant; tags: N-terminal GST; dsDNA, one strand shown
# T6 sequence: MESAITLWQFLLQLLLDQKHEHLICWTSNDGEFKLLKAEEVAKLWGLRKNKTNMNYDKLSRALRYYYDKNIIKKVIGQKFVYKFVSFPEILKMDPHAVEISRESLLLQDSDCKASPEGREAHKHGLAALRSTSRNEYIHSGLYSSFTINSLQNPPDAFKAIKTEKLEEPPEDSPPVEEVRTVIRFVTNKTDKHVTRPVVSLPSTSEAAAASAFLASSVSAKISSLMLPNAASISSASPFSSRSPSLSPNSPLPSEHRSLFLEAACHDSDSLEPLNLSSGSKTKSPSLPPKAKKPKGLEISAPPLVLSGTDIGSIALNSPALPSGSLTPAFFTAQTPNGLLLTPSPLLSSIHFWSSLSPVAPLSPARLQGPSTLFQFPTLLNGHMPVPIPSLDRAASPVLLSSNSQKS
# Procedure, shortened: as §1
# FEV = target: T7, FEV (Homo sapiens, UniProt Q99581 1-238); conditions: protein: recombinant; tags: N-terminal GST; dsDNA, one strand shown
# T7 sequence: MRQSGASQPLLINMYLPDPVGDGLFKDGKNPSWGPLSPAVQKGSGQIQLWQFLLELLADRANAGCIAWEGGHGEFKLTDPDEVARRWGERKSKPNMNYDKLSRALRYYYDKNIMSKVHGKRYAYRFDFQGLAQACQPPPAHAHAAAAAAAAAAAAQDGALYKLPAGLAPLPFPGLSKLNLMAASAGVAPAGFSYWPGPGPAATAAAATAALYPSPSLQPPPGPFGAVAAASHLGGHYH
# Procedure, shortened: as §1
# ETV5 = ETV5 (Homo sapiens, UniProt P41161 1-510); conditions: protein: recombinant; tags: N-terminal GST; dsDNA, one strand shown
# Sequence of ETV5 (P41161 whole entry): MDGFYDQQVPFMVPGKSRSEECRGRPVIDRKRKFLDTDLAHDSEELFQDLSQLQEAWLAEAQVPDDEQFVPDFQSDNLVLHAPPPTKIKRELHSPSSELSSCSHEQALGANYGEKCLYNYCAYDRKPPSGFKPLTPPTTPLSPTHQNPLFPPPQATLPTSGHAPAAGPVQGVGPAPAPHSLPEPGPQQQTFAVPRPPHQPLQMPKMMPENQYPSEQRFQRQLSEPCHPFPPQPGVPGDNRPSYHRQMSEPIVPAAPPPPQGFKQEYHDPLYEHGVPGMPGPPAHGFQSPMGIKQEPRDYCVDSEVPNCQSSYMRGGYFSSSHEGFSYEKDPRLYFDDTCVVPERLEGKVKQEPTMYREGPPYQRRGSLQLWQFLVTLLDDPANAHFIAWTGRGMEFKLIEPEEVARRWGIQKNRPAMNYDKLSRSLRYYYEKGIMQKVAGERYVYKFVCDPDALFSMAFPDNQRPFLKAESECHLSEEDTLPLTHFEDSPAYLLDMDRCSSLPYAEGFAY
# Procedure, shortened: as §1
# HSF1 = HSF1 (Homo sapiens, UniProt Q00613 1-529); conditions: protein: recombinant; tags: N-terminal GST; chain copies: 3; dsDNA, one strand shown
# Sequence of HSF1 (Q00613 whole entry): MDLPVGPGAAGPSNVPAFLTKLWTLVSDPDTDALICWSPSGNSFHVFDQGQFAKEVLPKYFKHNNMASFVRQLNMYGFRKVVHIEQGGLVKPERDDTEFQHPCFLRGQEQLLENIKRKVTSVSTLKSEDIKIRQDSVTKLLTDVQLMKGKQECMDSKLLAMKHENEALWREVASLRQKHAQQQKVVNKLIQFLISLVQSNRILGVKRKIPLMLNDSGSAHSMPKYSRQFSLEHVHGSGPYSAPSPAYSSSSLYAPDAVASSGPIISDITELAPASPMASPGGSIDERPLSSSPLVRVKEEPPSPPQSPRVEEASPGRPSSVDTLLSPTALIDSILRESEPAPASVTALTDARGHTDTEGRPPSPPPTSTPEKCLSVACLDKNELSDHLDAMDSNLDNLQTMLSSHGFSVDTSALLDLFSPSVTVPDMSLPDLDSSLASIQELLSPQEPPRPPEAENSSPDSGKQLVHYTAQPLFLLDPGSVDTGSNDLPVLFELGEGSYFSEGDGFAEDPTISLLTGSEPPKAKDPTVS
# Procedure, shortened: as §1
# SPIC = target: T8, SPIC (Homo sapiens, UniProt Q8N5J4 1-248); conditions: protein: recombinant; tags: N-terminal GST; dsDNA, one strand shown
# T8 sequence: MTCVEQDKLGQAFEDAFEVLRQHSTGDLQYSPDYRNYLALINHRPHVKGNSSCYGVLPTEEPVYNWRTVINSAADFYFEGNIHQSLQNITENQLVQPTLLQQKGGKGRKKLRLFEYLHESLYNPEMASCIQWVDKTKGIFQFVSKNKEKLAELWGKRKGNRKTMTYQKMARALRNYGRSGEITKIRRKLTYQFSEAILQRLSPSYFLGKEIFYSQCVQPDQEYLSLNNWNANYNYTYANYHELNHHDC
# Procedure, shortened: as §1
# ELF4 = ELF4 (Homo sapiens, UniProt Q99607 1-663); conditions: protein: recombinant; tags: N-terminal GST; dsDNA, one strand shown
# Sequence of ELF4 (Q99607 whole entry): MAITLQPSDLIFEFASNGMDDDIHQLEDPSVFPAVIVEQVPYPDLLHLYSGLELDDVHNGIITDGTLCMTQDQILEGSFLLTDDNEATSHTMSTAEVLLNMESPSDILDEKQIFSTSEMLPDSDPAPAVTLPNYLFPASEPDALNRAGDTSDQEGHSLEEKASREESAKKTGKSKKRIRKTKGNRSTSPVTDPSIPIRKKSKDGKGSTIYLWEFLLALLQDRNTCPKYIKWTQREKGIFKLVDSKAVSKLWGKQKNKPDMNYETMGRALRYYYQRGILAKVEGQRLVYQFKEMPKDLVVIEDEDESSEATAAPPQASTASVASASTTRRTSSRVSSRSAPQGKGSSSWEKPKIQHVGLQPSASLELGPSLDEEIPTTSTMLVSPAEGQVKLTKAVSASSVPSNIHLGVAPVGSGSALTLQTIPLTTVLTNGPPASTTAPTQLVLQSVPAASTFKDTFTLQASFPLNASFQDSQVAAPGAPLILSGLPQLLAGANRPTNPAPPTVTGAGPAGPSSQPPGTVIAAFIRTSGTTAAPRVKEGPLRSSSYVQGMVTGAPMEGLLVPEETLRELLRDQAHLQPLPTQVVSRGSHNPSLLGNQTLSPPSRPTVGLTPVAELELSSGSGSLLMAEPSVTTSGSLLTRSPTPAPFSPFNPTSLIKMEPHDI
# Procedure, shortened: as §1
# ELK4 = target: T9, ELK4 (Homo sapiens, UniProt P28324-2 1-405); conditions: protein: recombinant; tags: N-terminal GST; dsDNA, one strand shown
# T9 sequence: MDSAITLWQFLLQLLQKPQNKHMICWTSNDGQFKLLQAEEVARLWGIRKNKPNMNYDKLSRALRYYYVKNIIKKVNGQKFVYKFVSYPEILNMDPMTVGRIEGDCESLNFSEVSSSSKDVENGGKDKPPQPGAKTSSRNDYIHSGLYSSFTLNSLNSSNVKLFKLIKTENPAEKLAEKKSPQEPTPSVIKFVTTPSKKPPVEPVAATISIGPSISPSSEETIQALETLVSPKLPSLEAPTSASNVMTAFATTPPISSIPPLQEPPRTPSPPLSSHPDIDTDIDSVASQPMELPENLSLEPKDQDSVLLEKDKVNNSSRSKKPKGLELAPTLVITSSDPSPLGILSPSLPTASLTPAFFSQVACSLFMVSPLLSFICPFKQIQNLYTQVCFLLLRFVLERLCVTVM
# Procedure, shortened: as §1
# ETV2 = target: T10, ETV2 (Homo sapiens, UniProt O00321 1-342); conditions: protein: recombinant; tags: N-terminal GST; dsDNA, one strand shown
# T10 sequence: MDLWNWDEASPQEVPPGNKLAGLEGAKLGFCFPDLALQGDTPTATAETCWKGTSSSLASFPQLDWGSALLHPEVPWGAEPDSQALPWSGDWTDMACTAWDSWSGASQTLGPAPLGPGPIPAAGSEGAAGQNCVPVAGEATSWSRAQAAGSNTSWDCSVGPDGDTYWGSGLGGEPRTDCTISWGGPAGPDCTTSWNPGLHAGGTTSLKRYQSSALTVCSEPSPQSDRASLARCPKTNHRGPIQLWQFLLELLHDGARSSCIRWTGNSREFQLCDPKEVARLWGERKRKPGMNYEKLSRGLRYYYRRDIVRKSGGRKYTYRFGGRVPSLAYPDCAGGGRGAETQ
# Procedure, shortened: as §1
# ELF3 = target: T11, ELF3 (Homo sapiens, UniProt P78545 1-371); conditions: protein: recombinant; tags: N-terminal GST; dsDNA, one strand shown
# T11 sequence: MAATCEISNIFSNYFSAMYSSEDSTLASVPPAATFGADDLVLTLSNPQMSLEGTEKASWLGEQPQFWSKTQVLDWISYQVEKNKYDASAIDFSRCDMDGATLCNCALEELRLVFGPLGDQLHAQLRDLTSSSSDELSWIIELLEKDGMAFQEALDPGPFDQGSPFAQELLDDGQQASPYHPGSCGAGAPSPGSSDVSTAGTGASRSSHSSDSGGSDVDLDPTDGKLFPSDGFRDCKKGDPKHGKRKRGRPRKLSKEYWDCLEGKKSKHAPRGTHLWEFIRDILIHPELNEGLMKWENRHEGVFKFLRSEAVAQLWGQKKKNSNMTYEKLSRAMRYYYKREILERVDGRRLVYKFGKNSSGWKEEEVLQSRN
# Procedure, shortened: as §1
# CRX = CRX (Homo sapiens, UniProt O43186 1-299); conditions: protein: recombinant; tags: N-terminal GST; dsDNA, one strand shown
# Sequence of CRX (O43186 whole entry): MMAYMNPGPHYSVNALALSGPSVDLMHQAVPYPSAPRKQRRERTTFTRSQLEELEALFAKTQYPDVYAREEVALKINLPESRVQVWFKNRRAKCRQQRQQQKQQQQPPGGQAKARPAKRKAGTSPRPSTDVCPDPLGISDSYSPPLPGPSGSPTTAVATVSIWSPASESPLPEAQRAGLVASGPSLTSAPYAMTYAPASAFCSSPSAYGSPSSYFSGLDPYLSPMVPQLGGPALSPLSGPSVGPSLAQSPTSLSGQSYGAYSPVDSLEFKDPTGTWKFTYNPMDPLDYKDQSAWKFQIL
# Procedure, shortened: as §1
# ETV1 = ETV1 (Homo sapiens, UniProt P50549 1-477); conditions: protein: recombinant; tags: N-terminal GST; dsDNA, one strand shown
# Sequence of ETV1 (P50549 whole entry): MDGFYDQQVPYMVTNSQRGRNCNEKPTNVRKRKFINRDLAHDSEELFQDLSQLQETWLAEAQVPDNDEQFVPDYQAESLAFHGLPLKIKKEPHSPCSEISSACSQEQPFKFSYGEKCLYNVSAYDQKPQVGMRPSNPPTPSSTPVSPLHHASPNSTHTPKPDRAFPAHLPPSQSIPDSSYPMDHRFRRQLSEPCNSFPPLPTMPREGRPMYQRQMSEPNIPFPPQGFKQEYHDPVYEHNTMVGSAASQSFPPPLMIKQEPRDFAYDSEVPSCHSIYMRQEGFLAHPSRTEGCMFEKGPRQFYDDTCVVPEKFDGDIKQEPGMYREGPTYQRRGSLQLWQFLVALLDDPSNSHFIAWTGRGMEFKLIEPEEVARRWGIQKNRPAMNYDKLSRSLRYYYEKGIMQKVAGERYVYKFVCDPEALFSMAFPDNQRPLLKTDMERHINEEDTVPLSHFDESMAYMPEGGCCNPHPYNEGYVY
# Procedure, shortened: as §1
sequence,measurement,setting,value
CTGTCT,binding signal,FLI1,"1.35 fold enrichment (6-mer frequency, TF over GST control)"
same,binding signal,ELK1,"1.3 fold enrichment (6-mer frequency, TF over GST control)"
same,binding signal,GABPA,"1.31 fold enrichment (6-mer frequency, TF over GST control)"
same,binding signal,ERG,"1.46 fold enrichment (6-mer frequency, TF over GST control)"
same,binding signal,ELF1,"1.35 fold enrichment (6-mer frequency, TF over GST control)"
same,binding signal,EHF,"1.35 fold enrichment (6-mer frequency, TF over GST control)"
same,binding signal,SPI1,"1.33 fold enrichment (6-mer frequency, TF over GST control)"
same,binding signal,SPIB,"1.3 fold enrichment (6-mer frequency, TF over GST control)"
same,binding signal,ELK3,"1.62 fold enrichment (6-mer frequency, TF over GST control)"
same,binding signal,FEV,"1.42 fold enrichment (6-mer frequency, TF over GST control)"
same,binding signal,ETV5,"1.4 fold enrichment (6-mer frequency, TF over GST control)"
same,binding signal,HSF1,"1.22 fold enrichment (6-mer frequency, TF over GST control)"
same,binding signal,SPIC,"1.56 fold enrichment (6-mer frequency, TF over GST control)"
same,binding signal,ELF4,"1.38 fold enrichment (6-mer frequency, TF over GST control)"
same,binding signal,ELK4,"1.46 fold enrichment (6-mer frequency, TF over GST control)"
same,binding signal,ETV2,"1.26 fold enrichment (6-mer frequency, TF over GST control)"
same,binding signal,ELF3,"1.47 fold enrichment (6-mer frequency, TF over GST control)"
same,binding signal,CRX,"1.09 fold enrichment (6-mer frequency, TF over GST control)"
same,binding signal,ETV1,"1.4 fold enrichment (6-mer frequency, TF over GST control)"
